Here are results for twelve compounds from PubChem BioAssay.

Activity calls are given as the source filed them. Unless noted, no rule for the calls is given here.

Test [1] in a line: resazurin metabolic signal in HepG2 cells – cell-based, resazurin fluorescence, 24 h, PK04 Diversity Set, profiling panel (AID 1172). Also: test concentration not given here. As to conditions: HepG2 viability, higher = more signal. On the technique in general: Alamar Blue is a resazurin reagent that responds to reducing activity.
Test [2] is described as follows: budding yeast growth changes without added modifier – OD600, strain BY4716, 24 h, basal condition, primary screen (AID 1173). To be noted: S. cerevisiae BY4716 growth, OD600, 24 h; higher = more signal, called active from +8 up or from −8 down.
The nature of test [3]: viability profiling in MM1S myeloma cells – cell-based, resazurin fluorescence, basal, 24 h, PK04 Diversity Set, profiling panel (AID 1174).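 Also: MM1S multiple myeloma cell line; test concentration not given here.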 To be noted: higher = more signal, called active from +8 up or from −8 down.
Test [4] has as its target Dihydroorotate dehydrogenase (quinone), mitochondrial (Plasmodium falciparum (isolate 3D7)) (UniProt Q08210). As to the kind of experiment: inhibition of P. falciparum DHODH – biochemical, C-terminal His tag, absorbance 600 nm, primary screen (AID 1175).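 Also: recombinant parasite enzyme with a five histidine tag at its C terminus; test concentration not given here.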 To be noted: PfDHODH enzyme, DCIP absorbance 600 nm; higher = more signal, called active from +8 up or from −8 down.
A short description of test [5]: inhibition of PAO1 biofilm formation – strain PAO1, LB-PBS medium, absorbance 600 nm, primary screen (AID 1176). Also: test concentration not given here. As to conditions: P. aeruginosa PAO1 growth/biofilm, A600, 12 h; higher = more signal.
Test [6] in a line: growth modulation of vineyard yeast isolate – strain RM11-1a, OD600, basal, 24 h, primary screen (AID 1177).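 Also: cultures grown under basal conditions with no added stressor; test concentration not given here.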 As to conditions: S. cerevisiae RM11-1a growth, OD600, 24 h; higher = more signal, called active from +8 up or from −8 down.
The nature of test [7]: growth of efflux-deficient E. coli DRC39 – strain DRC39, OD650, 24 h, E. coli filamentation inducers, primary screen (AID 1178).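 Also: growth measured as culture turbidity by optical density at 650 nm; test concentration not given here.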 As to conditions: E. coli DRC39 acrAB, higher = more signal, called active from +8 up or from −8 down.
The nature of test [8]: growth of efflux-deficient E. coli DRC39 – strain DRC39, OD650, 48 h, E. coli filamentation inducers, primary screen (AID 1179).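 Also: screen aims at cell division blockers that make cells filament.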 To be noted: E. coli DRC39 delta-acrAB growth, higher = more signal, called active from +8 up or from −8 down.
Test [9] is described as follows: viability profiling in RPMI8226 myeloma cells – cell-based, resazurin fluorescence, basal, 24 h, PK04 Diversity Set, profiling panel (AID 1180).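 Also: RPMI8826 multiple myeloma cell line at 5000 cells per well; test concentration not given here.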 To be noted: higher = more signal.
The target of test [10] is E3 ubiquitin-protein ligase XIAP (Homo sapiens) (UniProt P98170). As to the kind of experiment: small molecules binding XIAP protein – biophysical, small-molecule microarray, fluorescence 635 nm, primary screen (AID 1181).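 Also: score merges 667 nm emission and signal to noise over triplicate slides.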 To be noted: higher = more signal.
Sequence of E3 ubiquitin-protein ligase XIAP (Homo sapiens) (P98170 whole entry, looked up): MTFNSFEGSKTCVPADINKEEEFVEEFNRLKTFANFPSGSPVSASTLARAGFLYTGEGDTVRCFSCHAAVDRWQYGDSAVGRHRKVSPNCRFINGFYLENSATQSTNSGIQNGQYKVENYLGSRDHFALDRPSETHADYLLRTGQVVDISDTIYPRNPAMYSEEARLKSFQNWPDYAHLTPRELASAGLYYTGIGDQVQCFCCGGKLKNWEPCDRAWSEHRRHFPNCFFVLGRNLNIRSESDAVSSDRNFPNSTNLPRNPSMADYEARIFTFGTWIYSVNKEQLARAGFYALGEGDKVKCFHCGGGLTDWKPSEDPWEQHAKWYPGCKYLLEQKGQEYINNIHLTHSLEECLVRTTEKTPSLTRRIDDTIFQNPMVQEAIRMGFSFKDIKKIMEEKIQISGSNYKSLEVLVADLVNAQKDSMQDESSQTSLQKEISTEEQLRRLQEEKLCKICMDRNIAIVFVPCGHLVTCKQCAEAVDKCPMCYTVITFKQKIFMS

Sequence of Dihydroorotate dehydrogenase (quinone), mitochondrial (Plasmodium falciparum (isolate 3D7)) (Q08210 whole entry, looked up): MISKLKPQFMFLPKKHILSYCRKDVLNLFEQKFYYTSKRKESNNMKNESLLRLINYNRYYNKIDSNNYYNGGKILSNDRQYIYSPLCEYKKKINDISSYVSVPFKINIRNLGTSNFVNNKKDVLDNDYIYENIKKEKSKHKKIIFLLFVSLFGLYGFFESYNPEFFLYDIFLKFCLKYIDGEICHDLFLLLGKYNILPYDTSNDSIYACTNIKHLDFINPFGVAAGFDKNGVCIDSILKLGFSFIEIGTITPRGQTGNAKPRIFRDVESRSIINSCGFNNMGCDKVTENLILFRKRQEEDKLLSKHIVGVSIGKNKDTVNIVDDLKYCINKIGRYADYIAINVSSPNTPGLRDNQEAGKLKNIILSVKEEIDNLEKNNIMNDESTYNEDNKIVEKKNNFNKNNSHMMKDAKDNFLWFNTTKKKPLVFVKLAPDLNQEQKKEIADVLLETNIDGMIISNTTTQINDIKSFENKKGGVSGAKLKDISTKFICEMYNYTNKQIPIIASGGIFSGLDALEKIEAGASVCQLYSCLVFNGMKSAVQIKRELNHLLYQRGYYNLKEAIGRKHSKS

For `CCc1cc2c(nc1CC)CCN(CCC(C)=NO[C@H](C)c1cn([C@@H]3COC[C@H]3O)nn1)C2`, the z-score in test [1] was -0.51; in test [2], 0.485 (inactive); in test [3] it was -1.4 (inactive); in test [5], -0.643 (inactive); in test [6], 0.431 (inactive); in test [7] it was 0.415 (inactive). Also, the z-score is 0.741 (inactive) in test [8] and -0.828 in test [9]. Besides, the composite z-score in test [4] is -0.0125 (inactive); in test [10], 0.0368.
Regarding `CC(C)=CCCC(C)=CCON=C1C[C@@H](O)[C@@H](O)[C@@H]2[C@@H]3C(=O)N(C(C)(C)C)C(=O)[C@@H]3CC[C@@H]12`, the z-score in [1] is -0.976; in test [2], -0.0139 (inactive); in [3], 0.408 (inactive); in test [5] it was 1.23 (inactive); in test [6] it was -0.0348 (inactive); in test [7], -0.106 (inactive). For the same compound, the z-score is -1.26 (inactive) in test [8] and -0.11 in test [9]. The composite z-score in test [4] is 0.661 (inactive); in [10] it was -0.172.
As to `CO[C@H]1COC(=O)CC=C[C@@H](C)[C@H](OC)COC(=O)CCC[C@@H]1C`, the z-score in test [1] is 0.855; in test [2], -0.966 (inactive); in test [3], 0.818 (inactive); in test [5], -0.172 (inactive); in test [6], -1.45 (inactive); in [7], 0.153 (inactive). The z-score in test [8] is 0.039 (inactive); in test [9], 0.518. Besides, the composite z-score in test [4] is -0.526 (inactive); in [10], 0.523.
For `Cc1ccc(S(=O)(=O)n2c3ccccc3c3nnc(C(=O)c4ccccc4)nc32)cc1`, the z-score in [1] is -0.148; in test [2] it was -0.586 (inactive); in test [3], -0.508 (inactive); in test [5], 0.523 (inactive); in test [6], 0.151 (inactive); in [7], 1.04 (inactive). Further, the z-score in [8] was 0.0979 (inactive); in [9], -0.222. The results for the composite z-score in test [4] and in test [10] were -1.1 (inactive) and -0.256, respectively.
Regarding `C[C@H](ON=C1[C@H]2CCn3c(=O)n(-c4ccccc4)c(=O)n3[C@H]2[C@H](O)[C@@H]2O[C@H]12)c1cn([C@H](CO)Cc2ccccc2)nn1`, the z-score in test [1] is -0.189; in [2], -0.145 (inactive); in test [3] it was -0.489 (inactive); in test [5], 0.0282 (inactive); in test [6], -1.09 (inactive); in [7], 0.571 (inactive). In addition, the z-score in test [8] is 0.223 (inactive); in test [9] it was -0.226. Further, the results for the composite z-score in [4] and in test [10] were -1.29 (inactive) and -0.106, respectively.
On to `CC1O[C@H]2C3=C(C(=O)[C@@H]4O[C@@H]4[C@H]3O)[C@@H]1C1[C@@H](C)OC=C3[C@H](O)C4O[C@@H]4C(=NOCc4ccccc4)[C@]312` (stereo not given in full), for which the z-score in test [1] is -1.04; in test [2], -0.456 (inactive); in test [3], -4.85 (inactive); in [5], -0.364 (inactive); in [6], 0.543 (inactive); in test [7] it was 0.158 (inactive). For the same compound, the z-score in test [8] was -0.123 (inactive); in test [9], -2.84. Moreover, the composite z-score in [4] is 0.0953 (inactive); in test [10], 0.215.
For the compound `CCOC(=O)[C@H](CC(C)C)NC(=O)CCC1CC(OC(=O)NCCc2ccc(F)cc2)CC2(CCCC(COC(=O)NCC3CCCCC3)O2)O1` (stereo not given in full), the z-score was 1.1 in test [1]; 0.776 (inactive) in test [2]; 0.0789 (inactive) in test [3]; 0.201 (inactive) in test [5]; -0.547 (inactive) in test [6]; -0.0313 (inactive) in test [7]. Also, the figures for the z-score in [8] and in test [9] were -1.02 (inactive) and 0.738, respectively. In addition, the composite z-score was -0.161 (inactive) in test [4] and -0.153 in test [10].
Consider `CCCNC(=O)OC[C@H]1O[C@H](CCON=C(C)CCN2CCc3nc(CC)c(CC)cc3C2)C=C[C@@H]1Oc1ccc(OC)cc1`, for which the z-score is -1.09 in [1]; -0.139 (inactive) in [2]; -1.45 (inactive) in test [3]; -0.598 (inactive) in test [5]; 0.02 (inactive) in test [6]; -1.13 (inactive) in test [7]. For the same compound, the results for the z-score in test [8] and in test [9] were -1.53 (inactive) and 0.622, respectively. The composite z-score in [4] is 0.358 (inactive); in [10], -0.0559.
`COc1cccc([C@H]2Oc3ccc(OC)cc3C(=NOC[C@@H](O)COCc3ccco3)[C@@H]2O)c1`: the z-score was -0.949 in test [1]; -1.38 (inactive) in test [2]; -1.19 (inactive) in test [3]; -0.254 (inactive) in test [5]; -2.29 (inactive) in [6]; 0.0207 (inactive) in [7]. For the same compound, the values for the z-score in test [8] and in test [9] were -0.947 (inactive) and -0.825, respectively. Also, the composite z-score was -1.58 (inactive) in test [4] and 0.0785 in [10].
For `CCOC(=O)[C@H](CC(C)C)NC(=O)CCC1CC(OC(=O)NCc2cccc3ccccc23)CC2(CCCC(COC(=O)NCCOc3ccccc3)O2)O1` (stereo not given in full), the z-score in [1] was 0.329; in test [2] it was -0.895 (inactive); in [3], 0.572 (inactive); in test [5], -0.127 (inactive); in test [6] it was -0.879 (inactive); in test [7], 0.0446 (inactive). Moreover, the z-score in test [8] was 0.253 (inactive); in test [9], 1.57. Moreover, the composite z-score was -0.785 (inactive) in test [4] and -0.142 in [10].
For the compound `O=C1[C@H]2[C@H]3[C@H](O)[C@H](O)CC(=NOC[C@@H](O)COCc4ccco4)[C@H]3CC[C@H]2C(=O)N1Cc1ccccc1`, the z-score was 1.57 in test [1]; -1.34 (inactive) in test [2]; 0.737 (inactive) in test [3]; 0.377 (inactive) in test [5]; -1.36 (inactive) in test [6]; -0.194 (inactive) in test [7]. Also, the z-score in test [8] is -0.22 (inactive); in test [9], 1.1. Also, the composite z-score in [4] was -0.336 (inactive); in [10] it was -0.0749.
On to `O=C1CCCC=C1C(O)CCOC(c1ccccc1)(c1ccccc1)c1ccccc1` (stereo not given), for which the z-score in test [1] is 0.0714; in [2], -0.529 (inactive); in [3], 0.0795 (inactive); in test [5] it was 0.368 (inactive); in test [6], 1.25 (inactive); in test [7] it was 0.0368 (inactive). Further, the z-score in test [8] is -0.356 (inactive); in test [9] it was -0.193. Besides, the composite z-score in test [4] was 0.466 (inactive); in test [10] it was 0.412.
